Seven compounds from PubChem BioAssay (NCI) can be followed below.

Holding throughout (experiment): NCI-60 one-dose screen, 48 h (100 = growth as untreated, 0 = no growth, -100 = all killed)
What all share (conditions): 10 µM

Test [1] deals with HCT-15 colon.
In test [2] the test system is HT29 colon.
Test [3] concerns SNB-75 CNS.
Test [4] relates to SNB-19 CNS.
In test [5] the test system is U251 CNS.
Test [6] concerns PC-3 prostate.
The test system of test [7] is SK-MEL-5 melanoma.
Test [8] deals with UACC-62 melanoma.
Test [9] concerns LOX IMVI melanoma.
In test [10] the test system is SK-MEL-28 melanoma.
Test [11] has as its system SK-MEL-2 melanoma.
For test [12], the system named is EKVX NSCLC.
The subject of test [13] is SN12C renal.
Test [14] relates to UO-31 renal.
Test [15] has as its system TK-10 renal.
The test system of test [16] is ACHN renal.
In test [17] the test system is CAKI-1 renal.
Test [18] deals with A498 renal.
The subject of test [19] is CCRF-CEM leukemia.
Test [20] has as its system MOLT-4 leukemia.

Each structure is given as a SMILES string. This is part of a sample that, as a whole, favours compounds with a hit. Of some 83,000 tested, about 20% had one in any assay.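 How to read the values: 0–100, growth inhibition (40 = 60% inhibited); 0, no net growth; -100 to 0, cell death (-40 = 40% of starting cells died; -100 = all dead).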 Unmarked numbers belong to inactive results. The source made the active and inactive calls. The calls were made as follows: active = growth percent below 10; inactive = the rest.

Take `CN1CCCN(Cc2ccc(C(=O)Nc3cccc(Nc4ccc5c(O)cccc5n4)c3)cc2C(F)(F)F)CC1`: the growth is -55.6% (active) in [1]; -55.2% (active) in [2]; 13.9% in test [3]; -81.2% (active) in test [4]; -65.7% (active) in test [5]; 2.18% (active) in test [6]. Besides, the growth in test [7] was -100% (active); in test [8], -94.8% (active); in test [9], -95.5% (active); in [10], -100% (active); in test [11], -76.5% (active); in [12], -87% (active). The growth is -86.1% (active) in test [13]; -56.1% (active) in test [14]; -65.3% (active) in test [15]; -74.7% (active) in test [16]; -85.3% (active) in test [17]; 61.8% in test [18]. Further, the figures for the growth in [19] and in test [20] were 8.39% (active) and 9.64% (active), respectively.

`Cc1ccc(C(=O)N/C(=C2/OCCN2C)[P+](c2ccccc2)(c2ccccc2)c2ccccc2)cc1`: the growth was 110% in test [1]; 59.7% in test [2]; 99.9% in [3]; 74.1% in test [4]; 75.5% in test [5]; 62.5% in test [6]. Besides, the growth is 72.2% in [7]; 48.2% in [8]; 44.8% in test [9]; 72.2% in [10]; 81.1% in test [11]; 75.4% in [12]. Besides, the growth in [13] was 86%; in [14], 85.4%; in test [15] it was 102%; in [16], 114%; in [17], 102%; in test [18], 122%. In addition, the growth was 73.5% in test [19] and 84.4% in test [20].

As for `O=C(NO)c1ccc(CN2CCN(c3nc(-c4ccccc4)c4ccccc4n3)CC2)cc1`, the growth in test [1] is 22.5%; in test [2], 30.4%; in test [3], 81.7%; in [4] it was 22.8%; in test [5], 15.2%; in [6] it was 30.8%. For the same compound, the growth was -95.9% (active) in test [7]; -23.9% (active) in test [8]; -60.6% (active) in [9]; 24.1% in [10]; 67.4% in [11]; 16% in test [12]. In addition, the growth is 15.9% in test [13]; -11.6% (active) in test [14]; 19.7% in test [15]; 4.08% (active) in test [16]; 6.42% (active) in test [17]; 61.4% in test [18]. The growth in test [19] was 12%; in test [20], 22.9%.

As to `O=C(c1ccc(Cl)cc1)C1[C@H](c2ccc(Br)cc2)[C@@H](c2ccccc2)NC12C(=O)Nc1ccc(Cl)cc12` (stereo not given in full), the growth in [1] is -87.6% (active); in [2], -49.4% (active); in [3] it was -4.86% (active); in test [4], -8.73% (active); in test [5], -80.8% (active); in test [6], -30.5% (active). Also, the growth is -68.5% (active) in [7]; -87.2% (active) in test [8]; -100% (active) in [9]; -86.9% (active) in [10]; -77.7% (active) in test [11]; -47.8% (active) in [12]. The growth in [13] is -92.5% (active); in [14] it was -29.2% (active); in test [15] it was -17.4% (active); in test [16] it was -17.2% (active); in test [17], -92.7% (active); in test [18] it was -16.9% (active). The growth was -17% (active) in test [19] and -28.8% (active) in test [20].

In the case of `COc1cc2c3c(n(CCCNCCO)c(=O)c2cc1OC)-c1nc2c(cc1C3=O)OCO2`, the growth in [1] was 48.5%; in test [2], 5.98% (active); in test [3], 18.8%; in test [4] it was 13.7%; in [5], 12.4%; in test [6], 27.1%. In addition, the growth was 30.4% in test [7]; 1.57% (active) in [8]; -90.8% (active) in test [9]; 72.2% in test [10]; 116% in [11]; 79% in test [12]. Also, the growth in [13] was 8.45% (active); in test [14], 24.4%; in [15], 85.5%; in test [16] it was 2.56% (active); in [17] it was 7.66% (active); in [18], 69.3%. Also, the growth in [19] was 8.64% (active); in test [20], -14.4% (active).

Take `COc1nccnc1NS(=O)(=O)c1ccc(NC2=C(Cl)C(=O)c3nc(C)ccc3C2=O)cc1`: the growth is 93.7% in test [1]; 120% in test [2]; 111% in test [3]; 97.9% in test [4]; 96.9% in [5]; 80.2% in test [6]. Moreover, the growth in test [7] is 100%; in test [8], 101%; in test [9] it was 71.7%; in test [10] it was 121%; in test [11], 113%; in test [12] it was 88.2%. The growth was 99.1% in [13]; 74.5% in test [14]; 132% in test [15]; 109% in test [16]; 88.7% in [17]; 94% in [18]. Besides, the growth in [19] was 97%; in test [20], 94.8%.

For `COc1cccc2nc(Nc3ccc(F)c(NC(=O)c4ccc(CN5CCN(C)CC5)c(C(F)(F)F)c4)c3)ccc12`, the growth is -83% (active) in test [1]; -30.2% (active) in test [2]; -3.82% (active) in [3]; -49.2% (active) in test [4]; -42.7% (active) in test [5]; -8.36% (active) in test [6]. In addition, the growth in test [7] is -94.9% (active); in [8], -82.1% (active); in [9], -100% (active); in test [10], -84% (active); in test [11], 14.6%; in test [12], 13%. The growth in test [13] was 26.8%; in test [14], 5.08% (active); in test [15] it was 50.3%; in test [16], 0.664% (active); in test [17] it was -2.36% (active); in test [18], 77%. For the same compound, the growth in [19] was -3% (active); in [20], -16.5% (active).
